Sampled rows, rich in hits. Any-hit rate of the full collection: about 19%.
ELG1 DNA repair – blocks ELG1-dependent DNA repair in HEK293T cells; HEK293T ELG1-luciferase reporter, luminescence, 16 h; DNA damage induced by 5-fluorouridine; Potency, µM (doses to about 46.1 µM), without a hit: at the highest dose activity change, negative = inhibition, actives largely listed as inhibitors; 2.3% of 330,000 active; further: potency means the concentration at half of the fitted maximal effect; nearly all actives have a fitted effect of over 55% in size
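In this reporter screen, reduction of luminescence relative to DMSO vehicle indicated activity. Compounds and 5-fluorouridine were added together to 2,000 cells per well, incubated for 16 hr at 37 °C, then developed with ONE-Glo.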
TDP1 cell CPT – growth inhibition of DT40 Tdp1-/-;hTDP1 cells with camptothecin (screen for TDP1 inhibitors); AID 686979; chicken DT40 Tdp1-/-;hTDP1 cells + 20 nM CPT, ATP luminescence, 48 h; Potency, µM (doses to about 46.2 µM), for the others: top-dose activity change, negative = growth inhibition, hits mostly inhibitors; 12% of 420,000 active; further: potency means the concentration at half of the fitted maximal effect; nearly all actives have a fitted effect of over 55% in size
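Chicken DT40 Tdp1-/- cells complemented with human TDP1, 400 cells/well, exposed to compounds plus 20 nM camptothecin for at least 48 h at 37 C; viability read as ATP content by CellTiter-Glo luminescence.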
IL-1B inflam inh – blocks inflammasome-driven IL-1 beta release; activity change, % at 57.5 µM; 4.7% of 360,000 active; THP-1 LPS/ATP IL-1B secretion, AlphaLISA, 16 h; stronger effect = lower value; AID 743279; in the data active means activity change below about -50%; inconclusive means mostly about -30% to -49%
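THP-1 cells pretreated 1 hr with compounds (up to 57.5 uM final), then stimulated with LPS (250 ng/mL final) plus ATP (1.25 mM final); secreted IL-1B measured by AlphaLISA after 16 hr, decreased signal indicating inhibition.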
HT1080NT lethal – kills 2HG-producing HT-1080-NT fibrosarcoma cells; 1.6% of 360,000 active; Potency, µM (top dose mostly 46.1 µM), for the others: top-dose activity, negative = less viability, most hits filed as cytotoxic; HT-1080-NT fibrosarcoma viability, CellTiter-Glo ATP luminescence, 48 h; AID 686970;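 further: NT is the 2HG producing partner of a matched IDH1 knockdown line; potency means the concentration at half of the fitted maximal effect; 0% = DMSO-treated cells and -100% = media-only wells without cells; nearly all actives have a fitted effect of over 55% in size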
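Fibrosarcoma NT cells, 750 per well in 5% FBS RPMI, were exposed to compound for 48 hours. Viability: CellTiter-Glo luminescence.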
DT40 TDP1 no CPT – qHTS for Inhibitors of human tyrosyl-DNA phosphodiesterase 1 (TDP1): qHTS in cells in absence of CPT; DT40 Tdp1-/- hTDP1 cells, no CPT, ATP luminescence, 48 h; Potency, µM (top dose mostly 46.2 µM), for the others: at the highest dose activity change, negative = growth inhibition, usual class: inhibitors; 15% of 420,000 active; AID 686978, 2013; further: potency means the concentration at half of the fitted maximal effect; nearly all actives have a fitted effect of over 55% in size
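Stably hTDP1-transfected Tdp1-null chicken DT40 cells were treated with library compounds minus camptothecin and grown for at least 48 hr at 37 °C, after which cellular ATP was quantified by luminescence.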
HT1080 IDH1KD tx – toxicity to HT-1080 IDH1 knockdown cells (counter line); 2% of 360,000 active; Potency, µM (top dose mostly 46.1 µM), for inactives: at the top dose activity, negative = toxicity, most hits filed as cytotoxic; HT-1080 IDH1 knockdown viability, ATP luminescence, 48 h;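 further: potency means the concentration at half of the fitted maximal effect; 0% = DMSO wells and -100% = cell-free medium wells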
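% activity derives from luminescence (CellTiter-Glo), normalised to DMSO and no-cell wells. HT-1080-IDH1KD cells, 750/well, had 48 h compound exposure at 37 °C.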
Active calls of the source: *. Unless noted, the call rests on the fitted dose curve; in most records, active means well fitted curve in the direction sought with a large enough effect; inconclusive means small, poorly fitted or top-dose-only effect, or another doubt; inactive means no such curve, though single readings can be large; an effect the other way counts as inactive or inconclusive. Unless noted, on the % scale 0 is the no-effect control and ±100 the full control effect.

What do the screens show for `N#C/C(=C\c1c[nH]c2ccccc12)C(=O)NCC1CCCO1` (configuration not stated)?
ELG1 DNA repair: inconclusive; TDP1 cell CPT: 16%; IL-1B inflam inh: -14; HT1080NT lethal: 11%; DT40 TDP1 no CPT: inconclusive; HT1080 IDH1KD tx: 15%

Results for COc1ccc(CN2C(=O)C(NC(=O)c3ccccc3OC)(C(F)(F)F)N=C2c2ccccc2)cc1 (configuration not stated) ?
TDP1 cell CPT: 18µM*; DT40 TDP1 no CPT: 15µM*

Results for CCCn1c(N)c(C(=O)CSc2nnc(C3CC3)n2Cc2ccccc2)c(=O)n(C)c1=O ?
ELG1 DNA repair: 14%; TDP1 cell CPT: -24%; IL-1B inflam inh: 0; HT1080NT lethal: -10%; DT40 TDP1 no CPT: -14%; HT1080 IDH1KD tx: -1%

How did COc1ccc(S(=O)(=O)N2CCOCC2)cc1NC(=O)CCNC(=O)c1ccc(Cl)cc1 do in these assays?
ELG1 DNA repair: inconclusive; TDP1 cell CPT: -28%; IL-1B inflam inh: 2; HT1080NT lethal: 21µM*; DT40 TDP1 no CPT: -4%; HT1080 IDH1KD tx: inconclusive

How did O=C(CCCn1c(=O)c2ccccc2n(Cc2ccccc2)c1=O)NCc1ccco1 do in these assays?
ELG1 DNA repair: inconclusive; TDP1 cell CPT: 12µM*; IL-1B inflam inh: -8; HT1080NT lethal: inconclusive; DT40 TDP1 no CPT: 15µM*; HT1080 IDH1KD tx: inconclusive

Results for COC(=O)c1ccc(N2CCN(C)CC2)c(NC(=O)COc2ccc(C)cc2)c1 ?
ELG1 DNA repair: 3%; TDP1 cell CPT: inconclusive; IL-1B inflam inh: -16; HT1080NT lethal: 24%; DT40 TDP1 no CPT: -16%; HT1080 IDH1KD tx: -8%

What do the screens show for `COc1ccc(NC(=S)NCc2ccc(F)cc2)cc1`?
ELG1 DNA repair: 27%; TDP1 cell CPT: -22%; IL-1B inflam inh: -12; HT1080NT lethal: 8%; DT40 TDP1 no CPT: inconclusive; HT1080 IDH1KD tx: 0%

Results for O=C(CSc1ccc2c(c1)OCCO2)Nc1ccc2c(c1)OCO2 ?
ELG1 DNA repair: inconclusive; TDP1 cell CPT: inconclusive; IL-1B inflam inh: -5; HT1080NT lethal: 1%; DT40 TDP1 no CPT: inconclusive; HT1080 IDH1KD tx: 0%

How did CCOC(=O)C1=CCN(S(=O)(=O)c2ccc(F)cc2)C1c1ccc(Br)cc1 (configuration not stated) do in these assays?
TDP1 cell CPT: inconclusive; IL-1B inflam inh: -28; HT1080NT lethal: inconclusive; DT40 TDP1 no CPT: inconclusive; HT1080 IDH1KD tx: inconclusive

Results for Cc1nc(-c2ccccn2)nc(N(C)c2ccccc2)c1Cl ?
ELG1 DNA repair: inconclusive; TDP1 cell CPT: 2.6µM*; IL-1B inflam inh: -2; HT1080NT lethal: -7%; DT40 TDP1 no CPT: 2.6µM*; HT1080 IDH1KD tx: 0%

Results for COc1ccc(-n2c(=O)c(-c3cccs3)nc3cnc(Nc4cccc(OC)c4)nc32)cc1 ?
TDP1 cell CPT: -15%; DT40 TDP1 no CPT: 23µM*

What do the screens show for `Oc1ccc(/C=N/N(Cc2ccccc2)c2ccccc2)c(O)c1O`?
ELG1 DNA repair: -6%; TDP1 cell CPT: 26µM*; IL-1B inflam inh: inconclusive; HT1080NT lethal: -26%; DT40 TDP1 no CPT: 18µM*; HT1080 IDH1KD tx: -27%

How did C#CCCc1cscc1/C=[N+](\[O-])c1ccc(C(=O)OCC)cc1 do in these assays?
ELG1 DNA repair: inconclusive; TDP1 cell CPT: 23µM*; IL-1B inflam inh: -10; HT1080NT lethal: -7%; DT40 TDP1 no CPT: inconclusive; HT1080 IDH1KD tx: -9%

Screens from PubChem BioAssay.
